According to PubChem BioAssay (Tox21):
Records with an inconclusive call do not appear. Calls of active or inactive are those of the source. The call rests on the fitted dose curve; in most records, active means well fitted curve in the direction sought with a large enough effect in the signal ratio in the repeat runs (not every such curve was filed as active); inconclusive means weak or mixed curves, or a change in a side signal; inactive means no such curve, though single readings can be large or run the other way; the % refers to the signal ratio.

assay: qHTS assay to identify small molecule agonists of the NFkB signaling pathway (AID 1159509); conditions: NFkB-bla ME-180 cells, beta-lactamase FRET ratio, 5 h; series mostly up to 61 µM; activation: at the top concentration
Description: National Center for Advancing Translational Sciences [NCATS]
NIH Chemical Genomics Center [NCGC]
U.S. Environmental Protection Agency [EPA]
National Institutes of Environmental Health Sciences [NIEHS]
National Toxicology Program [NTP]
U.S. Food and Drug Administration [FDA]
Transcription factors and their stimulated target gene expression play pivotal roles across many cellular processes including responses to environmental stimuli. Proper regulation of associated pathways is critical to maintain cell health and function. Constitutive activation of transcription factor pathways has been implicated in tumors as it may block cellular functions such as apoptosis and lead to invasion and metastasis. One important transcription factor that stimulates gene expression in response to cytokines, UV radiation, and other stimuli is nuclear factor-kappa B (NFkB). To measure activation of the NFkB pathway, the CellSensor NFkB-bla ME-180 cell line (Life Technologies, Carlsbad, CA) that stably expresses beta-lactamase reporter gene under the regulation of a NF-kB response element was used. This assay allows measurement of the NFkB pathway activity induced by compounds in a ME-180 cell line. This system quantitates NF-kB activity using a FRET-based assay system where beta-lactamase expression disrupts FRET, allowing for fluorescent measurement of activity. This cell line has been used to screen the Tox21 10K compound library and to identify compounds that induce the NFkB pathway activity.
Tox21 Assay Protocol Summary:
NFkB-bla ME-180 cells were dispensed at 2,000 cells/6 uL of assay medium per well into black wall/clear-bottom 1536-well plates using a Multidrop Combi (ThermoFisher Scientific, Waltham, MA) dispenser. After the assay plates were incubated at 37 C and 5% CO2 for an overnight, 23 nL of compounds dissolved in DMSO, positive controls or DMSO only was transferred to the assay plate by a Pintool station (Kalypsys, San Diego, CA). The assay plates were incubated at 37 C and 5% CO2 for 5 hr. One uL of LiveBLAzer B/G FRET substrate (Life Technologies) was added using a Flying Reagent Dispenser (Aurora Discovery, San Diego, CA) and the plates were incubated at room temperature for 1.5 hr. Fluorescence intensity (405 nm excitation, 460 nm and 530 nm emissions) was measured using an Envision plate reader (PerkinElmer, Shelton, CT).
On the % scale 0 is the no-effect control and ±100 the full control effect.

| Structure (SMILES) | activation |
| --- | --- |
| CC(=O)[C@H]1CC[C@H]2[C@@H]3C[C@H](C)C4=CC(=O)CC[C@]4(C)[C@H]3[C@@H](O)C[C@]12C | -1.19% (inactive) |
| Nc1nc(Cl)nc2c1ncn2[C@@H]1O[C@H](CO)[C@@H](O)[C@@H]1F | -0.655% (inactive) |
| CCCOCCOCCO | -0.501% (inactive) |
| CN1CCN(c2c(F)cc3c(=O)c(C(=O)O)cn4c3c2OCN4C)CC1 | 0.639% [at 28.5 µM] (inactive) |
| [O]=[Bi] | -0.308% [at 6.95 µM] (inactive) |
| CN1C(=O)CC(C)(c2ccccc2)C1=O (stereo not given) | 0.852% (inactive) |
| CCOC(=O)CC(=O)C(=O)OCC | -0.0435% (inactive) |
| CC(C)OCC1CO1 (stereo not given) | -0.125% (inactive) |
| CC1CC(=O)NN=C1c1ccc(NCC(C)(C)NCC(O)COc2cc(Cl)ccc2C#N)cc1 (stereo not given) | 0.945% (inactive) |
| Cc1nc2ccccn2c(=O)c1CCN1CCC(C(=O)c2ccc(F)cc2)CC1 | 0.748% (inactive) |
| CC1=CC(O)CC(C)(C)C1 (stereo not given) | 0.075% (inactive) |
| O=C(O)c1ccc(CO)o1 | -0.337% [at 78.8 µM] (inactive) |
| CCCOc1ccc(S(=O)(=O)N2CCN(CC)CC2)cc1-c1nc2c(CC)n(Cc3ccccn3)nc2c(=O)[nH]1 | -0.297% (inactive) |
| Nc1ccc(S(=O)(=O)O)cc1 | -0.0871% [at 78.8 µM] (inactive) |
| C=CCOC(=O)/C=C\C(=O)OCC=C | -0.407% [at 78.8 µM] (inactive) |
| COC(=O)CC(=O)C(C)(C)C | -0.231% (inactive) |
| O=C(O)c1cccnc1C(=O)O | 0.179% (inactive) |
| Cn1c(=O)c2c(ncn2CC(=O)O)n(C)c1=O | 0.763% (inactive) |
| CC(=O)Oc1ccc(C(=C2CCCCC2)c2ccc(OC(C)=O)cc2)cc1 | 0.322% (inactive) |
| Fc1ccccc1[C@@H](F)COC1CCC(Nc2ncnc3[nH]ncc23)CC1 (stereo not given in full) | -1.5% (inactive) |

| Structure (SMILES) | activation |
| --- | --- |
| O=C(CS)OCCOC(=O)CS | 0.159% (inactive) |
| Cc1cc(S(=O)(=O)O)ccc1N=Nc1c(O)ccc2ccccc12 | -0.458% (inactive) |
| CN(C)CCOC1=Cc2ccccc2Sc2ccc(Cl)cc21 | 1.54% (inactive) |
| CC(=O)Oc1ccc2c(c1)CC[C@@H]1[C@@H]2CC[C@]2(C)[C@@H](O)CC[C@@H]12 | -0.0835% (inactive) |
| CN(C)C(=O)Nc1ccc(Oc2ccc(Cl)cc2)cc1 | -0.665% (inactive) |
| O=c1[nH]c2ccc(S(=O)CCN3CCC(Cc4ccc(F)cc4)CC3)cc2o1 (stereo not given) | 0.402% (inactive) |
| O=C(N[C@@H](c1ccccc1)[C@@H]1CCCCN1)c1cccc(C(F)(F)F)c1Cl | -0.0095% (inactive) |
| CCn1cc(C(=O)O)c(=O)c2cc(F)c(N3CCNCC3)nc21 | -0.257% (inactive) |
| CCOc1cc(N)c(Cl)cc1C(=O)NCC1CN(Cc2ccc(F)cc2)CCO1 (stereo not given) | -0.2% (inactive) |
| Cc1c(C(=O)NN2CCCCC2)nn(-c2ccc(Cl)cc2Cl)c1-c1ccc(Cl)cc1 | 1.1% (inactive) |
| CC(C)c1nnc2ccc(-c3ocnc3-c3cc(F)ccc3F)cn12 | -0.0548% (inactive) |
| CCOC(=O)[C@@H](C)Oc1ccc(Oc2nc3ccc(Cl)cc3o2)cc1 | 0.291% (inactive) |
| COCC(O)CO (stereo not given) | 0.268% [at 78.8 µM] (inactive) |
| CNC(=S)NC | -0.927% (inactive) |
| O=C(CCCCCCC(=O)Nc1ccccc1)NO | -0.637% (inactive) |
| O=C(NCCCN1CCOCC1)c1ccc(Cl)cc1 | 0.026% (inactive) |
| O=C(C(=O)c1ccccc1)c1ccccc1 | 0.0999% (inactive) |
| C[Si]1(C)O[Si](C)(C)O[Si](C)(C)O1 | 0.0136% (inactive) |
| Cc1cc2nc3ccc(=[N+](C)C)cc-3sc2cc1N | 0.907% (inactive) |
| CCCCC(CC)CNCC(CC)CCCC (stereo not given) | 0.023% (inactive) |
